In the library only some 6.2% were active in any assay of this set; here they are far more common.
MARV entry inh = qHTS for inhibitors of binding or entry into cells for Marburg Virus; 300,000 compounds, 1.8% hits; Potency, µM (doses to about 37.8 µM), usual class: inhibitors; Marburg virus pseudotyped entry inhibition, cell reporter; calls by dose curve; tested in HEK293 cells
HCMV inh = qHTS Assay for inhibitors of the human cytomegalovirus (HCMV). HFF cells, HCMV-luciferase reporter, 72 h; stronger effect = lower value. 410,000 compounds, 4.5% hits. activity change, negative = inhibition, % at 57.5 µM; in the data active = activity change below about -60%; inconclusive = no clear call, values can overlap the other calls; inactive = above about -39%
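Steps: HFFs plated, 16 h 37C; compounds added; HCMV-luciferase added to MOI 1 PFU/cell; 72 h 37C; OneGlo reagent, 5 min room temperature; luminescence read, normalized to controls.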
Lassa entry inh = qHTS for Inhibitors of binding or entry into cells for Lassa Virus; Lassa virus pseudotype entry inhibition, cell reporter; Potency, µM (titrated, usually from 37.9 µM), usual class: inhibitors; 300,000 compounds, 1.2% hits; AID 540256, 2011; calls by dose curve; tested in HEK293 cells; note: nearly all actives have a fitted effect of over 50% in size
FMDV antiviral = High Throughput Screening for Foot and Mouth Disease Virus Antivirals | FMDV antiviral cell-based qHTS | Potency, µM (top dose mostly 57.9 µM), usual class: inhibitors | 410,000 compounds, 1.2% hits | AID 1159524, 2015; calls by dose curve; tested in HEK293T cells; note: read-out not given here; nearly all actives have a fitted effect of over 45% in size
Each line names hits and unclear results; the compound was inactive in the other large screens.

CC1(C)CC(=O)c2cc(OCC(=O)NCCCN3CCN(c4ccc(F)cc4)CC3)ccc2O1	MARV entry inh 23µM, HCMV inh inconclusive, Lassa entry inh inconclusive, FMDV antiviral inconclusive
COc1ccc(Cl)cc1NC(=S)N(CCCN1CCOCC1)Cc1cn(C)c2ccccc12	MARV entry inh inconclusive, HCMV inh -71.3
Cc1cccc(NC(=O)c2ccc(Cl)c(S(=O)(=O)N3CCc4ccccc43)c2)n1	HCMV inh -65, FMDV antiviral inconclusive (no result: MARV entry inh, Lassa entry inh)
Cc1sc2ncnc(N(C)Cc3ccco3)c2c1C	HCMV inh -70.8, FMDV antiviral 22.4µM
COc1ccccc1NC(=O)Cc1csc(NC(=O)c2ccccc2)n1	HCMV inh -69.2, Lassa entry inh inconclusive, FMDV antiviral inconclusive
O=C(CSc1nnc2ccccn12)NCCN1C(=O)CSC1=O	none
COc1ccc([N+](=O)[O-])cc1NC(=S)NC(NC(=O)C(c1ccccc1)c1ccccc1)C(Cl)(Cl)Cl (configuration not stated)	MARV entry inh inconclusive, HCMV inh -105.7, Lassa entry inh inconclusive, FMDV antiviral inconclusive
Cc1cc(F)ccc1-c1cc(C(=O)NCc2ccccc2)[nH]n1	none (no result: MARV entry inh, Lassa entry inh)
CCN(C(=O)CSc1nc(C)nc2sc(C)c(C)c12)c1ccc(F)cc1	FMDV antiviral inconclusive (no result: MARV entry inh, Lassa entry inh)
CC(=O)Nc1ccc2nc(NC(=O)c3ccc([N+](=O)[O-])o3)sc2c1	MARV entry inh inconclusive, HCMV inh -102.3, Lassa entry inh inconclusive
COc1cccc(-c2cnc(C(O)c3ccc(F)cc3)[nH]2)c1 (configuration not stated)	none (no result: MARV entry inh, Lassa entry inh)
C[C@H](CO)N1C[C@H](C)[C@@H](CN(C)C)Oc2c(NS(=O)(=O)c3ccc(F)cc3)cccc2C1=O	HCMV inh -73 (no result: MARV entry inh, Lassa entry inh)
Cc1ccc(N2C(=O)CSC2c2cccs2)cc1 (configuration not stated)	none (no result: FMDV antiviral)
Cc1ccc(S(=O)(=O)N(CC(=O)N2CCCCCC2)c2ccccc2)cc1	Lassa entry inh 6.5µM
O=c1[nH]c2ccccc2n1C1CCN(C(c2cccs2)c2nnnn2-c2ccc3c(c2)OCCO3)CC1 (configuration not stated)	HCMV inh -80.0 (no result: MARV entry inh, Lassa entry inh)
CCn1c2c(c(=N)c3c1CCC3)CCC2	MARV entry inh inconclusive, HCMV inh -84
CCCCc1c(O)nc(SCC(=O)NCCc2ccc(OC)c(OC)c2)[nH]c1=O	MARV entry inh inconclusive
Cc1cccc(C(=O)N2CCc3cc(CNC(=O)c4ccco4)ccc32)c1	FMDV antiviral 28µM (no result: MARV entry inh)
CC1Cc2[nH]c(=S)[nH]c(=O)c2C(C(C)C)O1 (configuration not stated)	none (no result: MARV entry inh, Lassa entry inh)
O=C(Cn1cnc([N+](=O)[O-])n1)N/N=C/c1cc(Cl)ccc1O	MARV entry inh inconclusive, Lassa entry inh inconclusive
NC1(C#Cc2ccc3oc(=O)c(-n4cc(C5(O)CCCCC5)nn4)cc3c2)CCCCC1	none (no result: MARV entry inh, Lassa entry inh)
Cc1cccc2sc(NC(=O)c3ccc(OCC4CCCO4)cc3)nc12 (configuration not stated)	MARV entry inh inconclusive, FMDV antiviral inconclusive
COc1cc(/C=N/OCC(=O)Nc2ccc(OC(F)F)cc2)ccc1OCc1ccccc1	MARV entry inh 7.08µM, Lassa entry inh inconclusive
C/C(CC1CC2=C(CC1(C)C)C(C)(C)CCC2)=N\NC(N)=S (configuration not stated)	MARV entry inh inconclusive, HCMV inh -65.0, Lassa entry inh inconclusive, FMDV antiviral inconclusive
CC(=O)C1=C(c2cccc([N+](=O)[O-])c2)N(C(C)=O)n2c(C)nnc2S1	MARV entry inh inconclusive, HCMV inh -93.3, Lassa entry inh inconclusive, FMDV antiviral inconclusive
COc1ccc(CCNC(=O)c2ccc3c(c2)OCCO3)cc1	MARV entry inh inconclusive, Lassa entry inh inconclusive
O=C(NCc1cccc(Cl)c1)C1CCCN(c2ncnc3c2nc2n3CCCCC2)C1 (configuration not stated)	MARV entry inh inconclusive, HCMV inh -67, Lassa entry inh inconclusive
O=C(NN=Cc1ccccc1)NN=Cc1ccccc1	MARV entry inh inconclusive
C=C(CN(C)C)C(=O)c1ccc(OC2OC(COC(C)=O)C(OC(C)=O)C(OC(C)=O)C2OC(C)=O)cc1 (configuration not stated)	MARV entry inh inconclusive, Lassa entry inh inconclusive, FMDV antiviral 10µM
O=C(Nc1ccncc1)c1ccc(Cl)c(S(=O)(=O)N2CCc3ccccc32)c1	MARV entry inh inconclusive, HCMV inh -68.6, Lassa entry inh 7.94µM, FMDV antiviral inconclusive
COc1c(C)cccc1C(=O)NC(=S)Nc1ccc2c(c1)Cc1ccccc1-2	none
CCCCCCCN(C(=O)CCl)c1cccc(C)c1	HCMV inh -86.4, FMDV antiviral 28.2µM
Cc1ccc(CN2CC(C(=O)N3CCN(S(=O)(=O)c4cc(C)ccc4C)CC3)CC2=O)cc1 (configuration not stated)	MARV entry inh inconclusive, FMDV antiviral inconclusive
COc1ccccc1NC(=O)Nc1nc(CC(=O)N2CCN(c3ccc(F)cc3)CC2)cs1	MARV entry inh 11.2µM, Lassa entry inh inconclusive, FMDV antiviral inconclusive
Cc1nc2ccccc2n1CC(=O)NC1CCCCCC1	HCMV inh -62.4, FMDV antiviral inconclusive (no result: MARV entry inh, Lassa entry inh)
COc1ccc(S(=O)(=O)N(CC(=O)N2CCC(C)CC2)c2ccc(C)cc2)cc1	Lassa entry inh 7.1µM
Cc1cc(N2CCN(c3nc(-c4ccccc4)cs3)CC2)c2ccccc2n1	HCMV inh inconclusive, Lassa entry inh inconclusive, FMDV antiviral 28µM
CCOC(=O)C1=C[C@@H](C(C)(C)C)N(S(=O)(=O)c2ccc(C)cc2)[C@H]1c1cccc(Cl)c1	HCMV inh -88 (no result: MARV entry inh, Lassa entry inh)
CCCCC[C@@H](C)N1C[C@H](COCc2ccccc2)Oc2cc(N3CC[C@H](N(C)C)C3)ccc2S1(=O)=O	HCMV inh -101.2 (no result: MARV entry inh, Lassa entry inh)
C/C(CC1CC(C)(C)OC1=O)=N\NC(N)=S (configuration not stated)	HCMV inh inconclusive
c1ccc(CNc2ccc3ccccc3n2)nc1	MARV entry inh inconclusive, Lassa entry inh inconclusive
COc1cc(NC(=O)c2ccc([N+](=O)[O-])o2)ccc1NC(=O)c1cccs1	MARV entry inh inconclusive, Lassa entry inh inconclusive
CC(C)(C)Nc1nc(NN)nc(NC(C)(C)C)n1	MARV entry inh inconclusive, HCMV inh -84.6, Lassa entry inh inconclusive
COc1ccc(NC(=O)C(NC(=O)Cc2cccs2)c2ccccc2)cc1 (configuration not stated)	MARV entry inh inconclusive, HCMV inh -67.7
O=C(Nc1ccc(F)cc1F)c1cncc(Br)c1	MARV entry inh inconclusive, HCMV inh inconclusive
O=C1N/C(=N/O)S/C1=C/c1cccc([N+](=O)[O-])c1	none
COC(=O)CNC(=O)CN1C(=O)N(c2cccc(Cl)c2)C(N(O)C(=O)Nc2cccc(Cl)c2)C1(C)C (configuration not stated)	FMDV antiviral inconclusive
O=C(O)CCn1c(=O)[nH]c2ccccc2c1=O	none (no result: MARV entry inh, Lassa entry inh)
COc1ccc(/C=N/OCC(=O)NC(c2ccccc2)c2ccccc2)cc1OC	MARV entry inh inconclusive, HCMV inh -65.5, Lassa entry inh inconclusive, FMDV antiviral 7.08µM
O=C(C1CCC(CNS(=O)(=O)c2cccs2)CC1)N1CCN(c2ccc(Cl)cc2)CC1 (configuration not stated)	HCMV inh -93, Lassa entry inh inconclusive, FMDV antiviral 32µM (no result: MARV entry inh)
CCCCCCn1c(=O)[nH]c2c(c1=O)CCC2	none
C/C(=N\NC(=S)NCc1ccccc1)c1ccccc1	MARV entry inh inconclusive, Lassa entry inh inconclusive
CCOC(=O)C1(C)C=C(Nc2ccc(O)cc2)C(=O)N1c1ccc(O)cc1 (configuration not stated)	MARV entry inh inconclusive, HCMV inh -70.4

Screens as filed in PubChem.
